Results as given in PubChem BioAssay (NCI).
About 79,000 compounds went through this panel and 15% of them were active in at least one assay; those are over-represented in the sample as a whole. A number with no mark means an inactive call. The source made the active and inactive calls. Rule as the data show it: active = growth inhibition above about 70%; inactive = the rest.

Assay: NCI Yeast Anticancer Drug Screen. Data for the sgs1 strain (AID 173);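 also: 0% = growth of vehicle-only control cultures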
Conditions: S. cerevisiae sgs1 mutant, stronger effect = higher value
Description: Growth inhibition of yeast strains with defined genetic alterations is measured as a screen for potential anti-cancer activity. Selected strains with alterations in DNA damage repair or cell cycle control were exposed to compounds and growth inhibition was measured relative to vehicle treated controls. The strain used in this assay is sgs1

What does the source list for `CCC1(OC(=O)CN)C(=O)OCc2c1cc1n(c2=O)Cc2cc3ccccc3nc2-1` (stereo not given)?
growth inhibition (at 1.2 µM): 8%; growth inhibition (at 3.7 µM): 38%; growth inhibition (at 11.0 µM): 85% (active); growth inhibition (at 33.0 µM): 94% (active); growth inhibition (at 100.0 µM): 95% (active)

For `O=P(CCCCP(=O)(c1ccccc1)c1ccccc1)(c1ccccc1)c1ccccc1.[Cl][Sn]([Cl])([c]1ccccc1)[c]1ccccc1`, which growth inhibition (at 1.2 µM) is on record?
The growth inhibition was 0%.

What about the growth inhibition (at 3.7 µM) of the same compound?
The growth inhibition was 15%.

And the growth inhibition (at 11.0 µM)?
The growth inhibition was 68%.

What about the growth inhibition (at 33.0 µM) of the same compound?
The growth inhibition was 96% (active).

What about the growth inhibition (at 100.0 µM) of the same compound?
The growth inhibition was 97% (active).

What does the source list for `N#Cc1cc(N(CCCl)CCCl)c([N+](=O)[O-])cc1[N+](=O)[O-]`?
growth inhibition (at 1.2 µM): 29%; growth inhibition (at 3.7 µM): 31%; growth inhibition (at 11.0 µM): 44%; growth inhibition (at 33.0 µM): 82% (active); growth inhibition (at 100.0 µM): 92% (active)

What does the source list for `CCNC(=O)OCC1C2=C(C(=O)C(C)=C(N)C2=O)N2CC3C(N3C)C12OC` (stereo not given)?
growth inhibition (at 1.2 µM): 4%; growth inhibition (at 3.7 µM): 16%; growth inhibition (at 11.0 µM): 29%; growth inhibition (at 33.0 µM): 59%; growth inhibition (at 100.0 µM): 81% (active)

Which results are given for `CC1CC(C)CC(C)C(O)/C(C#N)=C/C=C/CC(C2CCCC2C(=O)O)OC(=O)CC(O)C(C)C1` (stereo not given)?
growth inhibition (at 1.2 µM): 95% (active); growth inhibition (at 3.7 µM): 97% (active); growth inhibition (at 11.0 µM): 98% (active); growth inhibition (at 33.0 µM): 97% (active); growth inhibition (at 100.0 µM): 97% (active)

With `CC(=O)O/C(=C1\C[C@H]2[C@@H]3CC=C4C[C@@H](OC(C)=O)CC[C@]4(C)[C@H]3CC[C@]2(C)C1=O)C(F)(F)F` as the compound, how does the growth inhibition (at 1.2 µM) read?
Its growth inhibition is 2%.

And the growth inhibition (at 3.7 µM)?
The growth inhibition was 3%.

What about the growth inhibition (at 11.0 µM) of the same compound?
The growth inhibition was 4%.

And the growth inhibition (at 33.0 µM)?
The growth inhibition was 3%.

And the growth inhibition (at 100.0 µM)?
The growth inhibition was 2%.

With `Oc1c(Br)cc(Br)cc1Br` as the compound, how does the growth inhibition (at 1.2 µM) read?
Its growth inhibition is 13%.

What about the growth inhibition (at 3.7 µM) of the same compound?
The growth inhibition was 12%.

What about the growth inhibition (at 11.0 µM) of the same compound?
Its growth inhibition is 6%.

What about the growth inhibition (at 33.0 µM) of the same compound?
The growth inhibition was 37%.

What about the growth inhibition (at 100.0 µM) of the same compound?
Its growth inhibition is 88% (active).

Which growth inhibition (at 1.2 µM) does the source give for `COc1cc([C@@H]2c3cc4c(cc3C[C@@H]3COC(=O)C32)OCO4)cc(OC)c1O` (stereo not given in full) here?
Its growth inhibition is 20%.

What about the growth inhibition (at 3.7 µM) of the same compound?
The growth inhibition was 16%.

And the growth inhibition (at 11.0 µM)?
Its growth inhibition is 72% (active).

What about the growth inhibition (at 33.0 µM) of the same compound?
The growth inhibition was 90% (active).

And the growth inhibition (at 100.0 µM)?
Its growth inhibition is 96% (active).
